Screening data: PubChem, National Center for Advancing Translational Sciences (NCATS)
A selection: hits, their analogues and other compounds. The true share with any hit is near 10%.
Six1-Eya2 blk = Six1/Eya2 interaction inhibition. Q15475+O00167. AlphaScreen GST-Six1/His-Eya2 binding, biochemical; active compounds read low. activity change, % (concentration not given with the values). 360,000 compounds, 0.56% hits; in the data active = activity change below about -65%; inconclusive = mostly about -30% to -63%; note: % is set by controls: 0 for no effect and ±100 for the full control effect
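GST-Six1 + His-Eya2 (5X stock: 250/500 nM); Tris pH 8.0, 300 mM NaCl, 0.05% BSA, 0.02% Tween 20; GSH donor/Ni acceptor beads; 1 h 37 °C dark; AlphaScreen readout.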
BAZ2B block = blocks human BAZ2B; AlphaScreen BAZ2B-H3K14Ac peptide displacement; Potency, µM (series often up to 114 µM), for inactives: at the top dose activity change, negative = inhibition, hits mostly inhibitors; 360,000 compounds, 4.4% hits; AID 504333; note: potency is the fitted concentration of half-maximal effect; % is set by controls: 0 for no effect and ±100 for the full control effect; nearly all actives have a fitted effect of over 60% in size
Target sequence (Q9UIF8 whole entry, looked up): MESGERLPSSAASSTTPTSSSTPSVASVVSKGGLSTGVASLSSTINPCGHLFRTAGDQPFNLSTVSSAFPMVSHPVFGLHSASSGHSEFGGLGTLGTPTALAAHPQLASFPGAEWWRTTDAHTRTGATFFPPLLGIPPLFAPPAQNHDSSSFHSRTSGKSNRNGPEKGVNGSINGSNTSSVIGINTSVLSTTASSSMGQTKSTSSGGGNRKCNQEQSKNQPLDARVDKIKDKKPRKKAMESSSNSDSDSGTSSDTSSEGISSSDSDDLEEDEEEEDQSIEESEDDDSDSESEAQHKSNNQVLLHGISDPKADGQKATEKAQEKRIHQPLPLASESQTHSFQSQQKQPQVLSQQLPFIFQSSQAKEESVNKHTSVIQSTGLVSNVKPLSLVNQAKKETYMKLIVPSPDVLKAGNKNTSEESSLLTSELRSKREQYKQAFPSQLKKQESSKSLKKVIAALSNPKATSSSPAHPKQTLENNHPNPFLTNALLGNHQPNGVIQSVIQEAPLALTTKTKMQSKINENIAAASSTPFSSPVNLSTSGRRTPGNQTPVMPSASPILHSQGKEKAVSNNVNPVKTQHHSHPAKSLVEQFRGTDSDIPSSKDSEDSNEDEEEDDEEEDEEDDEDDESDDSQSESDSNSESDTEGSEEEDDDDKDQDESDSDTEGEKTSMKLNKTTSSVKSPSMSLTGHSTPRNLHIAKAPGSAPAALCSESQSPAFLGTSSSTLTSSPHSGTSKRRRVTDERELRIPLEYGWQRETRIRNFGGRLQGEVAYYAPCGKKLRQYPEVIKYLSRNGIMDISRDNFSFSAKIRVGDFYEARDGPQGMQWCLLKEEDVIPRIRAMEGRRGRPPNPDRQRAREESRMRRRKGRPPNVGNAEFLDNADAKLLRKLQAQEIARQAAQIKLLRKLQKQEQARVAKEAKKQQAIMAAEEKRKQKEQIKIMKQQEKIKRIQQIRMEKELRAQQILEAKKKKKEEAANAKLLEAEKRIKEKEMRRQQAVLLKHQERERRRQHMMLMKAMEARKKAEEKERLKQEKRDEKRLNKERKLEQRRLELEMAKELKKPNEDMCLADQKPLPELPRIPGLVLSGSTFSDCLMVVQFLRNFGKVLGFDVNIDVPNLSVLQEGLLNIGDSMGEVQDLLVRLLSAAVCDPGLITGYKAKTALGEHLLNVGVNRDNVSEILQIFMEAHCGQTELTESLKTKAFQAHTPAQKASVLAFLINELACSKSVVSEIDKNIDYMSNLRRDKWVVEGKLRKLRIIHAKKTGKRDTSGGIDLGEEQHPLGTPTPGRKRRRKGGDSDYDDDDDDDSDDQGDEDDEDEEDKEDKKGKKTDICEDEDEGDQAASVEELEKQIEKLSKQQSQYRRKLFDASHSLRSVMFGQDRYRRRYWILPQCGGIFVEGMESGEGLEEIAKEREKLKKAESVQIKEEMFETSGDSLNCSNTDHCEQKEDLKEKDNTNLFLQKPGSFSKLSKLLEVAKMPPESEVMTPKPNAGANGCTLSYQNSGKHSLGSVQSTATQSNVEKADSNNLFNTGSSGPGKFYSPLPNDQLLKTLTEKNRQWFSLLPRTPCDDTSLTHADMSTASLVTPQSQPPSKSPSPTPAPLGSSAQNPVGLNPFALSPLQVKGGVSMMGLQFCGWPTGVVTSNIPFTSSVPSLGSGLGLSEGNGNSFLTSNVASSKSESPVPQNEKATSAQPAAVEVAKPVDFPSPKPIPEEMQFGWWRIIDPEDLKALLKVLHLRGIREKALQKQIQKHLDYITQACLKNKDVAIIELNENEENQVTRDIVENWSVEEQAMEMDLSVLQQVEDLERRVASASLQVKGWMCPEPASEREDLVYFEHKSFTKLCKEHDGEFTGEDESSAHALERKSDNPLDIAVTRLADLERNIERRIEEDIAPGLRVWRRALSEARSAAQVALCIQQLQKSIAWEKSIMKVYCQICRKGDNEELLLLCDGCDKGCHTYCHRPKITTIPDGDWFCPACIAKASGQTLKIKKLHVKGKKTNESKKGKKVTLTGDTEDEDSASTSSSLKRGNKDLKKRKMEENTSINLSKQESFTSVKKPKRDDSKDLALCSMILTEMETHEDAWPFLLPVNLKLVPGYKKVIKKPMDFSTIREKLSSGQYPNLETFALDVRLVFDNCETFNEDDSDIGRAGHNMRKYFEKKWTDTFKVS
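Complex of BAZ2B and biotin-H3K14Ac (50 nM apiece) forms over 30 min at RT, then faces library compounds up to 110 uM for another 30 min; AlphaScreen beads added, 20 min dark incubation, luminescence read.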
HP1b chromo inh = blocks HP1-beta chromodomain binding to methylated histone tails | 390,000 compounds, 0.56% hits | AlphaScreen HP1-beta / biotin-H3K9me3 peptide binding | AID 540317 | P83916 | Potency, µM (doses to about 114 µM), for the others: top-dose activity change, negative = inhibition, actives largely listed as inhibitors; note: potency is the fitted concentration of half-maximal effect; nearly all actives have a fitted effect of over 70% in size
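Compound inhibition of the preformed complex between 50 nM HP1-beta and 50 nM biotinylated H3K9me3 peptide was read by AlphaScreen. Buffer was PBS pH 7.4 with 0.01% Tween-20. Incubations ran 30 min at room temperature, with 10 ug/mL donor/acceptor beads.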
JMJD2A Tudor inh = inhibitors of human JMJD2A Tudor domain; AID 504339; O75164; 390,000 compounds, 4.4% hits; Potency, µM (top dose mostly 114 µM), for the others: top-dose activity change, negative = inhibition, most hits filed as inhibitors; AlphaScreen JMJD2A-Tudor / H3K4me3 peptide binding; note: potency is the fitted concentration of half-maximal effect; % is set by controls: 0 for no effect and ±100 for the full control effect; nearly all actives have a fitted effect of over 50% in size
CtBP-E1A blk = blocks the CtBP interaction with E1A; 340,000 compounds, 0.49% hits; AlphaScreen GST-E1A/His-CtBP binding, 1536-well; active compounds read low; activity change, % (test concentration not listed); in the data active = activity change below about -65%; inconclusive = mostly about -30% to -63%; note: % is set by controls: 0 for no effect and ±100 for the full control effect
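Homogeneous bead-based format: GST-tagged E1A captured on glutathione donor beads, His-tagged CtBP on nickel acceptor beads; compounds precede bead addition by 2 h at 37 °C.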
G9a inh = blocks human histone lysine methyltransferase G9a; Potency, µM (highest dose often 102 µM), for the others: top-dose activity, negative = inhibition, actives largely listed as inhibitors; G9a H3K9 monomethylation, AlphaScreen, 2 h; AID 504332; 350,000 compounds, 8.8% hits; note: potency is the fitted concentration of half-maximal effect; % is set by controls: 0 for no effect and ±100 for the full control effect; nearly all actives have a fitted effect of over 75% in size
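Using a bead-based AlphaScreen, monomethylated H3K9 product from 2 h room-temperature reactions (G9a 20 nM, peptide 500 nM, SAM 20 uM) was detected with 0.5 ug/mL rabbit anti-H3K9me1 antibody.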
The depositor's hits bear a star; ? = inconclusive; · = not tested or not shown; [ ] = another dose, or the depositor's remark. Unless noted, calls come from the whole dose curve; as a rule, active = well fitted inhibition curve with a large enough effect; inconclusive = small, poorly fitted or top-dose-only effect; inactive = no such curve, though single readings can be large or run the other way.

SMILES	Six1-Eya2 blk	BAZ2B block	HP1b chromo inh	JMJD2A Tudor inh	CtBP-E1A blk	G9a inh
CCC(=O)N(Cc1cc(=O)[nH]c2ccccc12)c1cccc(C)c1	-11	-5%	2%	79µM*	-1	10µM*
COCCn1c(=O)c(-c2cc(F)cc(F)c2)nc2cnc(N3CCOCC3)nc21	·	·	·	·	·	5%[0.501 µM]
CC1(C)Cc2c(cnn2-c2ccc(F)cc2)C(NC(=O)c2ccco2)C1 (stereo not given)	-2	-10%	40%	-7%	5	11%
COc1ccc(N2C(=O)CC(NCC#N)C2=O)cc1 (stereo not given)	2	6%	45%	-15%	0	28µM*
Cc1noc(C)c1-c1ccc(C(=O)NCc2ccc(Cl)cc2)c2occc12	-18	·	·	·	-19	·
CCCC(/C=C/c1ccc(OC(C)=O)cc1)=C1/c2ccccc2C(=O)N1c1ccccc1	40	48%	24%	-2%	·	-28%[0.501 µM]
c1ccc(-c2nc3cnccn3c2Nc2ccc3c(c2)OCCO3)cc1	-19	?	?	45µM*	-15	?
COc1ccc(Oc2ncc3nc(C)c(=O)n(CCC#N)c3n2)cc1	·	·	·	·	·	9%[12.7 µM]
CC(=C/c1ccco1)/C=N/NC(=O)c1ccncc1	-2	-23%	21%	-12%	0	8%[59 µM]
Cc1ccc(N2C(=O)CS(=O)(=O)C23C(=O)N(C)c2ccccc23)cc1F (stereo not given)	·	6%[57.1 µM]	17%	-10%	·	13µM*
CN1C=CC=C/C1=C1\SC(=S)N(CC(=O)O)C1=O	-1	50µM*	7%	-11%	1	20µM*
COc1ccc(C(=O)Nc2ccccc2C(=O)Nc2ccc(C(=O)O)cc2)cc1	0	-17%	45%	-13%	-12	?
Cc1cc(C)c(NC(=O)C(C)Sc2nnc(-c3ccco3)n2-c2ccccc2)c(C)c1 (stereo not given)	·	-11%	·	·	·	-9%
O=C(CN(C(=O)CCC(=O)Nc1ccccn1)c1ccc(F)cc1)NCCc1ccccc1	3	-1%	19%	-4%	-3	1%[59 µM]
Cc1ccc(N(Cc2cc(=O)[nH]c3ccccc23)C(=O)C(C)C)cc1	-1	-5%	34%	-9%[11.4 µM]	-9	50µM*
CC1(C)OC(c2ccccc2)=C/C(=C/C=C2C(=O)c3ccccc3C2=O)O1	-12	1.4µM*	?	3.2µM*	-8	2.5µM*
CCN1CCN(C(=S)c2ccc(Cl)cc2)CC1	0	-1%	?	79µM*	5	?
CCS(=O)(=O)c1ncc(Cl)c(C(=O)N2CCN(c3ccc(OC)cc3)CC2)n1	·	-16%	8%	-17%	·	?
COc1cccc(N=Nc2c(=O)[nH]n3c(=O)c4c([nH]c23)CCC4)c1	?	45µM*	?	50µM*	-26	?
CCCC1=C(C(=O)OCC)C(c2c(C)nn(-c3ccccc3)c2Cl)C(C#N)=C(N)O1 (stereo not given)	0	15%	22%	-27%	4	?
CC1CCCC(C)N1C(=O)c1cc(-c2ccco2)on1 (stereo not given)	7	0%	24%	-7%	1	50µM*
O=C1CC(Nc2ccc(N3CCOCC3)cc2)C(=O)N1c1ccccc1 (stereo not given)	0	-8%	15%	-20%	-1	?
COc1ccc(N=c2cc(-c3ccc(O)cc3)oc3ccccc23)cc1	?	45µM*	?	35µM*	-15	?
COc1cc(CNCc2c[nH]c3ccccc23)cc(OC)c1	-1	56µM*	?	3.5µM*	1	14µM*
O=C(O)c1ccc(Cl)c(S(=O)(=O)Nc2ccc(S(=O)(=O)Nc3cccc(Cl)c3)cc2)c1	-9	-33%	-2%	-6%	-25	56µM*
SMILES	Six1-Eya2 blk	BAZ2B block	HP1b chromo inh	JMJD2A Tudor inh	CtBP-E1A blk	G9a inh
COc1cc2ncc(C(=O)c3ccc(C)cc3)c(N3CCCCC3)c2cc1OC	·	?	-11%	56µM*	·	8.9µM*
O=C(Nc1ccnn1C1CCN(Cc2ccc(CO)o2)CC1)c1cccc(F)c1	0	·	·	·	-8	·
CCN(CC)C(=O)c1sc(NC(=O)C(C)Sc2nc(-c3ccccc3)cc(C(F)(F)F)n2)c(C(=O)OC)c1C (stereo not given)	·	-5%	-23%	-11%	·	3.5µM*
Cc1ccc(S(=O)(=O)N2CCOCC2)cc1NC(=O)COC(=O)c1ccc(Br)cc1	0	·	22%	-3%	1	·
CC(=O)N1c2c(cc(Br)cc2S(=O)(=O)N2CCN(C(=O)c3ccco3)CC2)CC1C (stereo not given)	-10	-1%	-10%	22µM*	-12	?
Cc1ccc(C2/C(=C(/O)c3ccccc3)C(=O)C(=O)N2CCN2CCOCC2)o1 (stereo not given)	5	-30%	35%	-29%	7	?
COc1cc(/C=N/NC(=O)CN2CCCCC2)ccc1OCc1ccc(Br)cc1	3	-36%	-14%	-29%	1	21%[59 µM]
COc1cc(COc2ccc(-c3nnco3)cc2)ccc1OC(F)F	7	-18%	11%	-2%	11	-7%
COc1ccc2nc(C)cc(NCc3cccc(C(F)(F)F)c3)c2c1	-2	1%	-1%	-20%	-8	?
COC(=O)c1c[nH]n2c(=O)c(C(C)C)c(C)nc12	13	5%	49%	-9%	10	3%
CCOc1ccc(N(CC(=O)Nc2ccc(OC)cc2OC)S(=O)(=O)c2c(C)[nH]c(=O)[nH]c2=O)cc1	-85*	?	13%	-21%	-92*	·
CCOc1cc(/C=C2\COc3ccccc3C2=O)ccc1OCC(=O)N(C)C	-9	?	-13%	-32%	-14	-19%
Cc1nc(C(C)NC(=O)c2ccc(OC3CCN(Cc4ccccn4)CC3)cc2)c(C)s1 (stereo not given)	-6	79µM*	59%	-34%	-1	7%
COc1ccc(CN2C(=O)c3cccnc3C2Nc2ccc(OC)c(Cl)c2)cc1 (stereo not given)	-2	?	-16%	50µM*	-9	?
O=C(Nc1ccc(OCc2ccccc2)cc1)Nc1nnc([C@@H]2C[C@H](O)[C@@H](CO)O2)s1	1	·	·	·	-12	·
Cc1n[nH]c(=O)c2c(NC(=O)COC(=O)COc3cccc(Br)c3)oc(C)c12	-1	0%	55%	-13%	2	18µM*
c1ccc(OCCCn2ccnc2)cc1	2	1%	15%	-15%	6	·
CCC/C=C/c1ccc(CN2C(C)C(=O)N(Cc3cn(CCC4OCCO4)nn3)CCS2(=O)=O)cc1 (stereo not given)	-5	·	·	·	?	·
Cc1ccc(N2CCN(C(=O)c3c(C)oc4ncnc(N5CCOCC5)c34)CC2)c(C)c1	·	1%[57.1 µM]	50%	1%	·	1%[59 µM]
COc1ccc(N2CCN(C(=O)c3oc4ccccc4c3NC(=O)c3ccccc3OC)CC2)cc1	·	-18%[57.1 µM]	14%	?	·	5.6µM*
O=C(NCc1ccco1)c1cc(NS(=O)(=O)c2cccc([N+](=O)[O-])c2)ccc1O	-28	?	-24%	-36%	-23	50µM*
